Rows were chosen to be rich in hits. Some 4.1% of all compounds tested hit in one or more screens of this group.
hcDAF12 agonist: H. contortus DAF-12 activation, primary screen; HEK293 hcDAF-12 lit1-tk-luc reporter, luminescence; 0% DMSO, 100% Δ7-dafachronic acid; activation, % at 6.8 µM; hit rate 1.4% among 370,000; AID 652067;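 active means activation above the mean of all tested compounds plus 3 SD, cut at about 5.5% in these data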;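 further: 100% = response to 3 µM Δ7-dafachronic acid high control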
DAX1 inh-1: inhibitors of DAX1 repression of SF-1 activated StAR promoter | HEK293T StAR-luciferase reporter, SF-1/DAX-1 repression relief | inhibition, % at 6.8 µM | hit rate 1.1% among 370,000 | AID 652010;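 active means inhibition above the mean over all tested compounds plus 3 SD, cut at about 3.6% in these data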;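 further: 0% = DAX-1 cells with DMSO and 100% = cells lacking DAX-1 with DMSO; higher inhibition means more luminescence from relief of DAX-1 repression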
ssDAF-12 act: activators of S. stercoralis DAF-12 nuclear receptor | activation, % at 6.8 µM | hit rate 1% among 370,000 | AID 652126 | HEK293 ssDAF-12/GRIP1 lit1-tk-luc reporter, luminescence; % of 3 µM dafachronic acid response;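 active means activation above the mean over all tested compounds plus 3 SD, cut at about 0.9% in these data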;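 further: 0% = DMSO-only wells and 100% = 3 µM delta7-dafachronic acid wells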
hgDAF-12 ag: agonists of H. glycines DAF-12 nuclear receptor. HEK293 GAL4-hgDAF12 UAS-luciferase reporter, agonist luminescence; normalized to butyrate control. activation, % at 6.8 µM. hit rate 1.8% among 370,000. AID 687014;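 active means activation above a cutoff set at the mean of all screened compounds plus 3 SD, cut at about 10% in these data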;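 further: 0% = DMSO wells and 100% = sodium butyrate wells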
DAX1 inh-2: inhibits human nuclear receptor DAX1; P51843; HEK293 Gal4-DAX1 luciferase reporter, luminescence; inhibition, % at 6.75 µM; hit rate 0.99% among 340,000; AID 504766;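 active means inhibition above the mean over all tested compounds plus 3 SD, cut at about 4.2% in these data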;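 further: 0% = DAX1-transfected cells with DMSO and 100% = empty-vector control cells with DMSO; inhibition shows as a rise in luminescence from relieved DAX1 repression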
Target sequence (P51843 207-470 limits assumed): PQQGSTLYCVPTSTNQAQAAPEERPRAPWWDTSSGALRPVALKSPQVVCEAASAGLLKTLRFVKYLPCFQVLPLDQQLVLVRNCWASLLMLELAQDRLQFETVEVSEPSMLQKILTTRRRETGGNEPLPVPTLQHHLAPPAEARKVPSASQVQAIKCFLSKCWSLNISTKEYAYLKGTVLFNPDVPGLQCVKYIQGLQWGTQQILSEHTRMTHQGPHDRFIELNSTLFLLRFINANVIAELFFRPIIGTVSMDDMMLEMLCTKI
LXRb hcDAF ctr: counter-screen for hcDAF-12 agonists: agonists of human LXR-beta | shares compounds with hcDAF12 agonist | HEK293 Gal4-LXR tk-luc reporter, luminescence, 24 h; normalized: DMSO 0%, positive control 100% | activation, % at 6.8 µM | 3,400 tested, under 10 active;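 active means mean percent activation of the reporter above a cutoff set as the average over tested compounds plus their standard deviation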
Target sequence (P55055 whole entry, looked up, the tested form may be a part): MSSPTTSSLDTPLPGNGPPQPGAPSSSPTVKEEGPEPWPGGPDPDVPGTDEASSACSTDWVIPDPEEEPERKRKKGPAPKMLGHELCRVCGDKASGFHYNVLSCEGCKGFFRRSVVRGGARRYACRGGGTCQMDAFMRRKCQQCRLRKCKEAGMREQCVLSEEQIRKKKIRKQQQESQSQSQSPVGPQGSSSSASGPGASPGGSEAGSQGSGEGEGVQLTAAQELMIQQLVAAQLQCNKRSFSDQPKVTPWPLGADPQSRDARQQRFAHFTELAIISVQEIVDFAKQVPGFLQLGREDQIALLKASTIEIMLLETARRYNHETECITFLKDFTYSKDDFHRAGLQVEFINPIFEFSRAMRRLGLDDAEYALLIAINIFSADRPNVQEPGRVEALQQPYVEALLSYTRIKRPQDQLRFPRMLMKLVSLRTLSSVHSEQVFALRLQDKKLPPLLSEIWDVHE
hcDAF12 conf: hcDAF-12 agonism, confirmation assay. activation, % at 6.8 µM. shares compounds with hcDAF12 agonist. HEK293 hcDAF-12 lit1-tk-luc reporter, luminescence; % of Δ7-dafachronic acid response. hit rate 61% among 3,400;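 active means mean activation across triplicate tests above the threshold derived from the earlier primary screen, cut at about 5.5% in these data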;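 further: 0% = DMSO only wells and 100% = 3 µM Δ7-dafachronic acid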
hgDAF12 ag: confirmation of H. glycines DAF-12 agonists | shares compounds with hgDAF-12 ag | HEK293 GAL4-hgDAF12 luciferase reporter, agonist mode; percent of butyrate response | activation, % at 6.8 µM | hit rate 80% among 3,300 | AID 743050;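 active means mean activation over triplicate wells above the hit cutoff derived from the earlier primary screen, cut at about 11% in these data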;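 further: 0% = DMSO low control and 100% = 2 mM sodium butyrate high control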
LXRb DAF12 ctr: LXR-beta agonism as DAF-12 counter-screen; HEK293 Gal4-LXR luciferase reporter, 24 h; AID 743051; 3,300 tested, under 10 active; shares compounds with hgDAF-12 ag; activation, % at 6.8 µM;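 active means mean activation of the triplicate above a set limit carried over from the primary screen, none filed active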
* = called active by the depositor; . = not tested or not shown.

SMILES	hcDAF12 agonist	DAX1 inh-1	ssDAF-12 act	hgDAF-12 ag	DAX1 inh-2	LXRb hcDAF ctr	hcDAF12 conf	hgDAF12 ag	LXRb DAF12 ctr
Cc1ccc(/C=C2\C(=O)Nc3ccccc32)o1	5.2	-0.3	0.3	2.1	0.7	.	.	.	.
COc1cc(NC(=O)NC2CCCCN(Cc3ccc(Cl)cc3)C2=O)cc(OC)c1 (stereo unspecified)	-3.5	-1.4	-1.0	-2.9	.	.	.	.	.
CCOc1ncccc1C(=O)Nc1nc(SC)ns1	6.9*	0.9	0.3	14.2*	2.0	0.2	6.1*	10.8*	0.4
CCOC(=O)c1c(C)oc2c1c(C(c1cccnc1)N1CCCCC1)c(O)c1ccccc12 (stereo unspecified)	10.5*	2.5	1.8*	14.2*	3.8	0.7	6.8*	5.3	0.3
COC(=O)[C@]1(CNC(=O)C(C)(C)C)CC(=O)N(C)[C@@H]1c1ccccc1	-0.5	0.2	-1.4	-3.2	.	.	.	.	.
COc1ccc2[nH]c(C(=O)Nc3cccc(C)n3)cc2c1	7.9*	3.7*	0.9*	15.3*	.	2.0	6.2*	21.9*	1.2
Cc1ccc(N(C)C(=O)CCNC(=O)Cn2cnc3ccccc3c2=O)cc1C	-1.0	-0.1	-0.9	-1.1	-0.7	.	.	.	.
COc1ccc(N2C(=O)c3n[nH]c(C)c3C2c2ccccc2)cc1 (stereo unspecified)	-0.8	0.8	-0.5	1.6	.	.	.	.	.
CCCCN1C[C@@H](COCc2ccccc2)Oc2cc(F)ccc2S1(=O)=O	-0.8	-0.3	-1.2	9.8	.	.	.	.	.
C=CCN1[C@H](CC(C)C)COc2cc(N3CCCC3)ccc2S1(=O)=O	-1.9	-1.1	0.0	-1.7	.	.	.	.	.
O=C(COC(=O)c1ccc2c(c1)OCO2)Nc1ccccc1OC(F)F	0.1	-2.2	-0.8	2.1	-1.0	.	.	.	.
O=C(N/N=C/c1cn(-c2ccccc2)nc1-c1cc2ccccc2o1)c1ccncc1	6.8*	2.8	2.0*	19.2*	2.2	1.1	4.0	15.4*	0.7
O=C(CCCCC(=O)Nc1ccccc1Cl)Nc1ccccc1Cl	0.1	-0.3	-0.8	2.5	-0.2	.	.	.	.
CCCCN=C1NC(=O)C(CC(=O)NCCc2ccc(OC)cc2)S1 (stereo unspecified)	2.1	-0.2	-0.6	0.7	0.6	.	.	.	.
CC(=O)N1CCN(c2cc(-c3ccccc3)nc3cc(-c4cccc(Cl)c4)nn23)CC1	0.3	-1.4	-1.4	0.2	0.2	.	.	.	.
O=C(Nc1ccc2c(c1)OCCO2)c1ccc(Cl)cc1Cl	8.0*	2.0	0.9	13.5*	-1.9	1.8	8.0*	18.7*	0.9
Cc1cccc(/C=C(\C(=O)C(=O)O)c2ccc3ccccc3n2)c1	11.4*	3.4	1.8*	20.7*	0.9	0.5	8.1*	13.9*	0.4
Cc1cnc(C(=O)OCC(=O)c2c[nH]c3ccccc23)cn1	4.4	1.7	0.2	4.6	1.4	.	.	.	.
CCOC(=O)c1c(C)oc2c1c(C(c1cccnc1)N1CCOCC1)c(O)c1ccccc12 (stereo unspecified)	10.4*	3.0	2.6*	13.5*	4.9*	0.5	5.7*	7.9	0.4
COCCn1ccc(O)c(Cc2ccccc2)c1=O	-1.4	-0.3	-1.1	1.4	0.5	.	.	.	.
C/C(=N\NC(=O)c1nn(C)c(C)c1Br)c1ccc(NC(=O)c2ccccc2F)cc1	7.2*	4.2*	0.5	13.9*	4.4*	0.1	-0.3	1.8	0.0
Cc1c(C(=O)Nc2nccs2)oc2ccccc12	14.9*	3.1	3.2*	17.8*	4.6*	1.4	13.2*	25.0*	1.1
Nc1[nH]c(C(=O)c2ccccc2)c(-c2cccc3ccccc23)c1C(=O)c1ccc(Br)cc1	0.5	-0.2	-0.4	-0.1	.	.	.	.	.
O=C(Nc1cc2ccccc2oc1=O)c1ccccc1	11.4*	1.9	0.5	14.7*	.	0.8	9.2*	4.6	0.6
Cc1ccccc1Nc1nnc(SCC(=O)c2c(N)n(C3CC3)c(=O)[nH]c2=O)s1	0.3	0.7	-1.7	0.6	-1.4	.	.	.	.
SMILES	hcDAF12 agonist	DAX1 inh-1	ssDAF-12 act	hgDAF-12 ag	DAX1 inh-2	LXRb hcDAF ctr	hcDAF12 conf	hgDAF12 ag	LXRb DAF12 ctr
C[C@H](O)[C@@H]1C(=O)N2CCc3c([nH]c4ccccc34)[C@@H]2C[C@@H]1N(C)C(=O)OCc1ccccc1	-0.1	-1.0	-0.6	7.1	.	.	.	.	.
O=[N+]([O-])c1ccc(COn2nnc3ccccc32)cc1	0.0	-0.6	-1.2	2.0	0.7	.	.	.	.
Cc1ccc(C(=O)Nc2ncc(C)s2)s1	6.8*	2.4	0.3	17.4*	-2.2	2.0	6.3*	17.5*	1.2
CCN(C(=O)C1CCCN(c2nnc(-n3cccc3)s2)C1)c1ccccc1C (stereo unspecified)	-1.8	-1.7	-0.9	1.8	.	.	.	.	.
Cc1cc(N)n(-c2cc(C)c3ccccc3n2)n1	9.9*	3.5	1.6*	16.6*	1.4	1.3	13.5*	17.1*	0.7
COc1ccc(C(=O)NCCc2nnc3ccc(SCC(=O)N4CCCCC4)nn23)cc1	1.2	2.1	-0.5	-2.1	0.6	.	.	.	.
CC(C)OC(=O)c1ccc2nc3ccccc3nc2c1	7.8*	1.8	1.2*	17.3*	3.2	1.8	8.1*	16.5*	0.8
CC(=O)c1cc2c(C)c(C(=O)c3ccccc3)oc2cc1O	7.5*	4.0*	1.7*	26.4*	1.4	1.8	5.8*	21.1*	1.1
c1ccc(Nc2nc3ccccc3n3nnnc23)cc1	3.6	1.6	0.1	7.0	1.7	.	.	.	.
Cc1ccsc1C(=O)Nc1nc2ccccc2[nH]1	10.3*	4.5*	1.1*	16.9*	-2.2	1.4	10.2*	17.3*	1.0
CCCCCCn1c(NCC)nc2c1c(=O)n(C)c(=O)n2C	-2.7	-2.0	-2.3	-6.5	-3.8	.	.	.	.
O=C(Nc1ccc2c(c1)CCC2)c1ccc(Cl)nc1	7.7*	3.8*	1.2*	19.1*	4.7*	1.3	9.3*	20.6*	0.9
Clc1cccc(-c2nnc(-c3ccccc3)o2)c1	14.3*	2.4	1.9*	15.8*	1.2	1.5	11.4*	22.8*	1.1
Cc1[nH]c2ccccc2c1CC(=O)Nc1ccc(Nc2cccnc2)c(-c2cc(F)cc(F)c2)c1	-0.2	-0.9	-0.3	-5.3	.	.	.	.	.
CCCCn1c(O)c2n(c1=O)Cc1ccccc1N=C2c1ccccc1	4.1	-1.4	-0.8	-0.7	.	.	.	.	.
O=C(Nc1nccs1)c1ccc2ccccc2c1	17.4*	2.5	2.2*	21.0*	2.7	1.9	13.7*	26.4*	1.0
C(=C\c1nc2ccccc2[nH]1)/c1ccccc1	7.2*	1.9	0.7	14.4*	-4.1	1.7	8.1*	17.5*	0.8

Compound activity as filed in PubChem.
